Experimental data published in PubChem BioAssay AID2284066 (EPA ToxCast).
Calls of active or inactive are those of the source. The calls were made as follows: active = hit-call score of the fitted dose curve at least 0.9, where 1 is the maximum; inactive = score below 0.9.

Target: Tyrosine-protein kinase Fyn (Homo sapiens) (UniProt P06241)
Experiment: ERF_FR_ENZ_hFYN: Eurofins (ERF) Enzymatic Radiometric [Km ATP] KinaseProfiler LeadHunter Assay for human Fyn Tyrosine Kinase
Experimental: ERF_FR_ENZ_hFYN is a biochemical, single-readout assay that uses extracted gene-proteins in a cell-free assay. Measurements were taken 1 hour after chemical dosing in a 96-well plate. See Fyn Human TK Kinase Enzymatic HTRF Assay [Km ATP], Cerep.ERF_FR_ENZ_hFYN is an assay component calculated from the ERF_FR_ENZ_hFYN assay. It is designed to measure enzyme activity using a type of enzyme reporter as detected by fluorescence intensity with HTRF technology.Data from the assay component ERF_FR_ENZ_hFYN was analyzed at the assay endpoint, ERF_FR_ENZ_hFYN, in the positive analysis fitting direction relative to DMSO as the negative control and baseline of activity. Using a type of enzyme reporter, loss-of-signal activity can be used to understand changes in enzymatic activity as they relate to gene FYN. To generalize the intended target to other relatable targets, this assay endpoint is annotated to the kinase intended target family, where the subfamily is non-receptor tyrosine […].
Fyn (h) is incubated with 50 mM Tris pH 7.5, 0.1 mM EGTA, 0.1 mM Na3VO4, 250 uM […] (Cdc2 peptide), 10 mM MgAcetate and [gamma-33P]-ATP (specific activity and concentration as required). The reaction is initiated by the addition of the Mg/ATP mix. After incubation for 40 minutes at room temperature, the reaction is stopped by the addition of phosphoric acid to a concentration of 0.5%. […]

Chain of Tyrosine-protein kinase Fyn (Homo sapiens) (P06241 whole entry, looked up): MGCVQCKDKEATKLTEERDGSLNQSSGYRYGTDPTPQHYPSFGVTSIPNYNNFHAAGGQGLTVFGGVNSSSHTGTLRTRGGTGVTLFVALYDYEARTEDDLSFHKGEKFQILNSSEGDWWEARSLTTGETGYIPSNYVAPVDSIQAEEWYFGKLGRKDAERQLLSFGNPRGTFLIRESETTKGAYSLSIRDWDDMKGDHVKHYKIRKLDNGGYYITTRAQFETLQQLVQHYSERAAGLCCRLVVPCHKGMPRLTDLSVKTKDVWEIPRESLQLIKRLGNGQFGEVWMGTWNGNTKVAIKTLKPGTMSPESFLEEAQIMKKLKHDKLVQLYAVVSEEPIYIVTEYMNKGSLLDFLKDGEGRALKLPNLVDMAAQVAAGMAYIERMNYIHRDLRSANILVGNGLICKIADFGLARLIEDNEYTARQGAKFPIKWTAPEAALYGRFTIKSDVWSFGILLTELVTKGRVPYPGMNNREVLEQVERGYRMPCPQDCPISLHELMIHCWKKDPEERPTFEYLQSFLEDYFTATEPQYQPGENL

Row | Compound | AC50
1 | O=C(/C=C/c1ccc(O)cc1)CC(=O)/C=C/c1ccc(O)cc1 | 992 nM (active)
